# From PubChem BioAssay (Tox21)
# Where “and” joins values, the source holds several entries; their conditions need not be identical. Equal entries are not always repeated. Results filed as inconclusive are left out. Entries that show only a call come without a potency. A structure can be active in one record and inactive in another. Calls of active or inactive are those of the source. Calls come from the whole dose curve; as a rule, active = well fitted curve in the direction sought with a large enough effect in the repeat runs; inconclusive = weak or mixed curves; inactive = no such curve, though single readings can be large; an effect the other way counts as inactive or inconclusive.
# Assays:
# [1] = qHTS RealTime-Glo MT Cell Viability Assay in HEK293 cells - 0 hour (AID 1224880); note: nearly all actives have a fitted effect of over 45% in size; note: potency is the fitted concentration of half-maximal effect
# Summary of the method: (§1)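 600 cells/well were plated with the nonlytic NanoLuc/prosubstrate reagent, pre-incubated 5 h, then given 23 nL of compound in DMSO. Incubation at 37 C for 40 h, with luminescence from viable-cell-reduced substrate read repeatedly from 0 h.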
# [2] = A CellTox Green Cytotoxicity Assay to monitor cytotoxicity in HEK293 cells - 32 hour (AID 1224881); note: nearly all actives have a fitted effect of over 40% in size; note: potency is the fitted concentration of half-maximal effect
# Summary of the method: (§2)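 HEK293 cells, 600/well, were preincubated 5 hours and then exposed to compounds at 37 C for up to 40 hours. A cell-impermeant cyanine dye staining dead-cell DNA was read by fluorescence at 0, 8, 16, 24, 32 and 40 h time points.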
# [3] = A CellTox Green Cytotoxicity Assay to monitor cytotoxicity in HepG2 cells - 0 hour (AID 1224882); note: nearly all actives have a fitted effect of over 35% in size; note: potency is the fitted concentration of half-maximal effect
# Summary of the method: (§3)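 HepG2 cells, 600/well, preincubated 5 h with CellTox Green dye, then exposed to Tox21 compounds in DMSO at 37 C for up to 40 h. Dead-cell DNA fluorescence read at the indicated time point.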
# [4] = A CellTox Green Cytotoxicity Assay to monitor cytotoxicity in HepG2 cells - 32 hour (AID 1224883); note: nearly all actives have a fitted effect of over 50% in size; note: potency is the fitted concentration of half-maximal effect
# Summary of the method: as §3
# [5] = A CellTox Green Cytotoxicity Assay to monitor cytotoxicity in HEK293 cells - 8 hour (AID 1224884); note: nearly all actives have a fitted effect of over 35% in size; note: potency is the fitted concentration of half-maximal effect
# Summary of the method: as §2
# [6] = qHTS RealTime-Glo MT Cell Viability Assay in HepG2 cells - 16 hour (AID 1224885); note: nearly all actives have a fitted effect of over 50% in size
# Summary of the method: (§4)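 Real-time, nonlytic viability: 600 HepG2 cells/well mixed with NanoLuc enzyme plus prosubstrate; 5 h settle, compound (DMSO) added by pintool; luminescence monitored over 40 h at 37 C.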
# [7] = qHTS RealTime-Glo MT Cell Viability Assay in HEK293 cells - 24 hour (AID 1224886); note: nearly all actives have a fitted effect of over 50% in size; note: potency is the fitted concentration of half-maximal effect
# Summary of the method: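 Cells + reagent dispensed (600 cells/well, HEK293) → 5 h at 37 C/5% CO2 → 23 nL compound in DMSO pinned → 40 h at 37 C → luminescence read at 0, 8, 16, 24, 32, 40 h.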
# [8] = qHTS RealTime-Glo MT Cell Viability Assay in HEK293 cells - 8 hour (AID 1224887); note: nearly all actives have a fitted effect of over 50% in size; note: potency is the fitted concentration of half-maximal effect
# Summary of the method: as §1
# [9] = A CellTox Green Cytotoxicity Assay to monitor cytotoxicity in HEK293 cells - 16 hour (AID 1224888); note: nearly all actives have a fitted effect of over 35% in size
# Summary of the method: as §2
# [10] = qHTS RealTime-Glo MT Cell Viability Assay in HepG2 cells - 0 hour (AID 1224889); note: nearly all actives have a fitted effect of over 50% in size; note: potency is the fitted concentration of half-maximal effect
# Summary of the method: as §4
Structure (SMILES),Potency [1],Potency [2],Potency [3],Potency [4],Potency [5],Potency [6],Potency [7],Potency [8],Potency [9],Potency [10]
C[C@]12CC[C@H]3[C@@H](CCC4=CC(=O)CC[C@@]43C)[C@@H]1CC[C@@H]2C(=O)CO,17.4 µM (active),inactive,inactive,inactive,inactive,inactive,24.5 µM (active),inactive,inactive,4.36 µM (active) and 9.52 µM (active)
S=C(NC1CCCCC1)NC1CCCCC1,inactive,inactive,inactive,inactive,inactive,inactive,17 µM (active) and 21.9 µM (active),–,inactive,inactive
O=C(/C=C/C=C/c1ccc2c(c1)OCO2)N1CCCCC1,inactive,inactive,inactive,inactive,inactive,inactive,–,inactive,inactive,inactive
c1cc(N(CC2CO2)CC2CO2)ccc1OCC1CO1 (stereo not given),inactive,inactive,inactive,inactive,inactive,inactive,–,inactive,inactive,inactive
COC(=O)CCC(=O)OC,inactive,inactive,inactive,inactive,inactive,inactive,inactive,inactive,inactive,inactive
O=c1oc(=O)c2cc3c(=O)oc(=O)c3cc12,inactive,–,inactive,inactive,inactive,inactive,inactive,inactive,inactive,inactive
CC(=O)Oc1ccccc1C(=O)Nc1ncc([N+](=O)[O-])s1,inactive,inactive,inactive,inactive,inactive,inactive,–,inactive,inactive,inactive
CCC(C)OC(=O)c1ccc(O)cc1 (stereo not given),inactive,inactive,inactive,–,inactive,inactive,–,inactive,inactive,inactive
Cc1ccc2c(n1)Oc1ccc(C(C)C(=O)OCC(=O)N(C)C)cc1C2 (stereo not given),inactive,inactive,inactive,inactive,inactive,inactive,inactive,inactive,inactive,inactive
CCCCOCCOCCOCCO,inactive,inactive,inactive,inactive,inactive,inactive,inactive,inactive,inactive,inactive
CCCCCCCCCC(=O)OC,inactive,inactive,inactive,inactive,inactive,inactive,inactive,inactive,inactive,inactive
O=C(c1ccc(OCCN2CCCCC2)cc1)c1c(-c2ccc(O)cc2)sc2cc(O)ccc12,inactive,54.9 µM (active) and inactive,inactive,49 µM (active) and 54.9 µM (active),inactive,inactive,19.5 µM (active),21.9 µM (active),–,inactive
OCCO,inactive,inactive,inactive,inactive,inactive,inactive,inactive,inactive,inactive,inactive
CC(=O)c1ccccn1,inactive,inactive,inactive,inactive,inactive,inactive,inactive,inactive,inactive,inactive
CC(CCC(=O)O)(c1ccc(O)cc1)c1ccc(O)cc1,inactive,inactive,inactive,inactive,inactive,inactive,inactive,inactive,inactive,inactive
COC(=O)Nc1nc2ccc(S(=O)c3ccccc3)cc2[nH]1 (stereo not given),inactive,inactive,inactive,inactive and 952 nM (active),inactive,inactive,0.952 µM (active),inactive and 1.69 µM (active),inactive,inactive
CCC(C)CO (stereo not given),inactive,inactive,inactive and 43.6 µM (active),inactive and 43.6 µM (active),inactive,inactive,inactive and 24.5 µM (active),inactive,inactive,inactive
CC(C)CC(C)(O)C#CC(C)(O)CC(C)C (stereo not given),inactive,inactive,inactive,inactive,inactive,inactive,inactive,inactive,inactive,inactive
CC(=O)CC/C=C(\C)CCC=C(C)C,inactive,inactive,inactive,inactive,inactive,inactive,inactive,inactive,inactive,inactive
CCOCCOCCO,inactive,inactive,inactive,inactive,inactive,inactive,inactive,inactive,inactive,inactive
C/C=C/C(=O)O,inactive,inactive,inactive,inactive,inactive,inactive,inactive,inactive,inactive,inactive
c1ccc(Nc2ccccc2)cc1,inactive,21.9 µM (active) and inactive,inactive,38.9 µM (active) and inactive,inactive,inactive,17.4 µM (active) and inactive,inactive,inactive,inactive
Cc1[nH]c(=O)c(C#N)cc1-c1ccncc1,inactive,inactive,inactive,inactive,inactive,inactive,inactive,inactive,inactive,inactive
COc1ccccc1/C=C/C=O,inactive,inactive,inactive,inactive,inactive,inactive,–,inactive,inactive,inactive

Structure (SMILES),Potency [1],Potency [2],Potency [3],Potency [4],Potency [5],Potency [6],Potency [7],Potency [8],Potency [9],Potency [10]
O=C(c1ccccc1)c1ccc(O)cc1O,inactive,inactive,inactive,inactive and 43.6 µM (active),inactive,inactive,inactive,inactive,inactive,inactive
CC(C)Oc1ccc2c(=O)c(-c3ccccc3)coc2c1,inactive,inactive,inactive,inactive,inactive,inactive,12 µM (active),–,inactive,inactive
CCCCNS(=O)(=O)c1ccccc1,inactive,–,inactive,inactive,inactive,inactive,inactive and 6.16 µM (active),inactive,inactive,inactive
CC(=O)C1(C)CC2=C(CCCC2(C)C)CC1C (stereo not given),inactive,–,inactive,inactive,inactive,inactive,inactive,inactive,inactive,inactive
CC(C(=O)O)c1cccc(C(=O)c2ccccc2)c1 (stereo not given),inactive,inactive,inactive,inactive,inactive,inactive,inactive,inactive,inactive,inactive
O=C1c2cccc(O)c2C(=O)c2c(O)cccc21,inactive,inactive,inactive,inactive,inactive,inactive,–,–,inactive,inactive
O=CCCCC=O,inactive,inactive,inactive,–,inactive,inactive,42.1 µM (active) and inactive,inactive,inactive,inactive
CCCCCCCCCCCO,inactive,inactive,inactive,inactive,inactive,inactive,inactive,inactive,inactive,inactive
NNc1ccc(C(=O)O)cc1,inactive,–,inactive,inactive,inactive,inactive,inactive,inactive,inactive,inactive
Oc1ccc(O)cc1,inactive,inactive,inactive,inactive,inactive,inactive,–,inactive,inactive,inactive
C[C@]12CCC(=O)C=C1CC[C@@H]1[C@@H]2C(=O)C[C@@]2(C)[C@H]1CC[C@]2(O)C(=O)CO,–,–,inactive,inactive,inactive,inactive,inactive,inactive,inactive,5.49 µM (active)
COC(=O)c1ccccc1,inactive,–,inactive,inactive,inactive,inactive,inactive and 12.3 µM (active),inactive,inactive,inactive
O=C(c1ccccc1)c1ccccc1O,inactive,–,inactive,inactive,inactive,inactive,inactive,inactive,inactive,inactive
c1ccncc1,–,–,inactive,inactive,inactive,inactive,inactive,inactive,inactive,inactive
CC(C)=CCCC(C)CCO (stereo not given),inactive,–,inactive,inactive,inactive,inactive,inactive,inactive,inactive,inactive
CCC(C)c1ccccc1O (stereo not given),inactive,–,inactive,48.6 µM (active),inactive,inactive,inactive,inactive,–,inactive
CC(C)(C)NC(=O)[C@H]1CC[C@H]2[C@@H]3CC[C@H]4NC(=O)C=C[C@]4(C)[C@H]3CC[C@]12C,inactive,–,inactive,inactive,inactive,inactive,inactive,inactive,inactive,inactive
O=C=Nc1ccc(Cc2ccc(N=C=O)cc2)cc1,inactive,–,inactive,inactive,inactive,inactive,inactive,inactive,inactive,inactive
CCCCC(CC)COC(=O)c1ccc(N(C)C)cc1 (stereo not given),inactive,–,inactive,inactive,inactive,inactive,inactive,inactive,inactive,inactive
OC1CCCCCCCCCCC1,inactive,–,inactive and 27.5 µM (active),44.1 µM (active) and 43.6 µM (active),inactive and 43.6 µM (active),inactive,inactive,inactive,–,inactive
O=C(COc1ccc(Cl)cc1)N1CCN(Cc2ccc3c(c2)OCO3)CC1,inactive,–,inactive,inactive,inactive,inactive,38.9 µM (active),38.9 µM (active) and inactive,inactive,inactive
C[Si](C)(C)O[Si](C)(C)C,inactive,–,inactive,inactive,inactive,inactive,inactive,inactive,inactive,inactive
OC(CCl)CCl,inactive,–,inactive,inactive,inactive,inactive,inactive,inactive,inactive,inactive
O=[N+]([O-])c1ccc2c(c1)Cc1ccccc1-2,inactive,–,inactive,inactive,inactive,inactive,inactive,inactive,inactive,inactive
